# PubChem BioAssay AID651602 (The Scripps Research Institute Molecular Screening Center, 2012)
# Out of some 360,000 compounds screened, about 950 (0.26%) were called active. This is one part of a sample in which actives are shown more often than they occur. Unmarked numbers belong to inactive results. No stated cut-off is given here; in the data, active means inhibition above about 11%; inactive means the rest.
# Assay: growth loss of phage-infected E. coli, primary screen, RecBCD inhibitor project, absorbance, with phage, HTS (AID 651602)
# Conditions: at 11.9 µM, hits give high values
row,Structure (SMILES),inhibition
1,COc1ccc2[nH]c(C)c(CCN(Cc3cccs3)C(=S)Nc3ccccc3OC)c2c1,1.75%
2,COCCNC(=S)N(CCc1c(C)[nH]c2ccc(C)cc12)Cc1cccnc1,2.3%
3,COc1cccc(-c2cc(CNC(=O)[C@@H](Cc3ccccc3)NC(=O)[C@H]3O[C@@H](n4cnc(C(N)=O)n4)[C@H](O)[C@@H]3O)no2)c1,2.06%
4,COC(=O)[C@]12C[C@H](CC(=O)N3CCN(C(=O)C4CC4)CC3)C(=O)N(Cc3ccc4c(c3)OCO4)C1=C[C@H](C(C)(C)C)O[C@@H]2C,2.87%
5,COC(=O)c1c(-c2ccc(OC)cc2)c2c(c3c4ccccc4n(S(=O)(=O)c4ccc(C)cc4)c13)C(=O)N(C)C2,1.94%
6,Cc1cc(NCCc2c[nH]c3ccccc23)ccc1Oc1cccnc1,1.27%
7,CCOC(=O)N1CCN(C(=O)C[C@H]2C[C@@]3(C(=O)OC)C(=C[C@H](C4CCCC4)O[C@@H]3C)N(Cc3ccccc3)C2=O)CC1,-1.47%
8,O=C(Nc1ccc(Br)cn1)c1ccc([N+](=O)[O-])o1,15.1% (active)
9,NC(=O)c1ncn([C@@H]2O[C@H](C(=O)O)[C@@H](O)[C@H]2O)n1,0.63%
10,COc1ccccc1CCn1cnc(-c2ccccc2)c1C(C)C,1.47%
11,CCOC(=O)Cn1c2c(n(-c3ccc(F)cc3)c1=O)C=C(c1ccccc1)[C@@H](C)C(C(=O)N(C)C1CCCCC1)=C2,3.33%
12,Nc1ncnc2c1ncn2[C@@H]1O[C@H](C(=O)N[C@@H](CCc2ccccc2)C(=O)N2CCCN(Cc3cccs3)CC2)[C@@H](O)[C@H]1O,2.53%
13,CCOc1ccc(C(CCc2ccccc2)NC(=O)c2ccc(OC)c(OC)c2)cc1OCC (stereo unspecified),-0.08%
14,O=C(Nc1ccccc1)Nc1nnc(COc2ccccc2F)s1,0.84%
15,Nc1nc2c(ncn2[C@@H]2O[C@H](C(=O)N[C@@H](Cc3ccccc3)C(=O)NCc3ccccc3)[C@@H](O)[C@H]2O)c(=O)[nH]1,3.17%
16,CC1(C)OC(=O)C2=C(CC(CCc3ccccc3)OC2c2ccc(Cl)cc2)O1 (stereo unspecified),0.56%
17,CCN1CCN(c2nc(Nc3cc(OC)ccc3OC)nc(Nc3cc(OC)ccc3OC)n2)CC1,99.1% (active)
18,COCc1cc(N2CCN(C(=O)OC(C)(C)C)C[C@@H]2C)ccc1N1CCN(Cc2ccccc2)[C@H](C)C1,-2.53%
19,O=C1c2ccccc2NC(c2ccc(-c3cccc(Cl)c3)o2)N1O (stereo unspecified),21% (active)
20,COC(=O)C(C(=O)OC)c1ccccc1NS(=O)(=O)c1cccc2ccccc12,3.8%
21,NC(=S)NN=Cc1ccc(OC(=O)COc2cc(Cl)c(Cl)cc2Cl)cn1,11.6% (active)

row,Structure (SMILES),inhibition
1,COC(=O)[C@]12C[C@H](CC(=O)NCc3ccccc3)C(=O)N(CCC3=CCCCC3)C1=C[C@H](C(C)(C)C)O[C@@H]2C,1.16%
2,CCCCCCn1cc(C(=O)O)c(=O)c2cc(F)c(N3CCCCC3)cc21,1.18%
3,CCOc1ccc(N(CC(=O)Nc2ccccc2F)S(=O)(=O)c2c(C)[nH]c(=O)[nH]c2=O)cc1,3.53%
4,COc1ccc(SSc2ccc(OC)cc2C(=O)O)c(C(=O)O)c1,3.45%
5,COC(=O)C1=C(C)N(Cc2ccccc2C(F)(F)F)C(=NCC2CC2)NC1c1cccc(Cl)c1 (stereo unspecified),0.63%
6,O=C(N[C@H](Cc1ccccc1)C(=O)N1CCCN(Cc2cccs2)CC1)[C@H]1O[C@@H](n2ccc(=O)[nH]c2=O)[C@H](O)[C@@H]1O,3.33%
7,COCc1[nH]nc2c1C(c1ccccc1)N(c1ccccc1)C2=O (stereo unspecified),1.43%
8,CC1(C(=O)NS(=O)(=O)c2ccccc2)CCN1C(=O)c1ccccc1 (stereo unspecified),2.52%
9,COc1cccc(CNC(=O)c2nnn(CC(=O)Nc3cc(Cl)ccc3C)c2N)c1,-1.55%
10,COc1cccc(CNC(=O)[C@H]2CCCN2C(=O)[C@H]2CCCN2C(=O)c2ccc(F)cc2)c1,1.78%
11,CCOC(=O)NN1C(=O)c2ccccc2NC1c1cccc(O)c1 (stereo unspecified),2.82%
12,C=CCn1c(=O)c(C(=O)NCc2ccc3c(c2)OCO3)c(O)c2ccccc21,12.1% (active)
13,Cc1ccc(-c2cnc(C(O)c3cc(Cl)cc(Cl)c3)[nH]2)cc1 (stereo unspecified),17.1% (active)
14,CCOC(=O)C1CSCCS(=O)(=O)N1Cc1ccc(Cl)cc1 (stereo unspecified),0.55%
15,CC(C)=CC(=O)Nc1nnc(-c2ccc(F)cc2)s1,1.99%
16,CCOC(=O)/C=C/c1ccccc1O,4.3%
17,CC(=O)c1ccc(S(=O)(=O)NCC2CCN(C(=O)C(=O)c3cccs3)CC2)cc1,2.71%
18,C=CC[C@]12C[C@@]3(O[C@H](c4ccc(C(F)(F)F)cc4)N=C3C[C@H](c3ccc(OC)cc3)[C@H]1C)N(C1CCN(Cc3ccccc3)CC1)C2=O,6.28%
19,C=CC1=C(C(=O)O)N2C(=O)[C@@H](NC(=O)/C(=N\OCC(=O)O)c3csc(N)n3)[C@H]2SC1,99.8% (active)
20,Nc1[nH]c(C(=O)c2ccccc2)c(-c2ccc(Cl)cc2Cl)c1C(=O)c1ccccc1,3.17%
21,N#Cc1ccccc1NC(=O)COc1c(Br)cc(Br)c2cccnc12,-0.78%

row,Structure (SMILES),inhibition
1,O=C(NN=Cc1ccccc1O)NN=Cc1ccccc1O,12.4% (active)
2,CN1CCN(c2cc3c(cc2F)c(=O)c(C(=O)O)cn3CCF)CC1,99.2% (active)
3,CN(C)[C@@H]1C(=O)C(C(N)=O)=C(O)[C@@]2(O)C(=O)C3=C(O)c4c(O)ccc(Cl)c4[C@@H](O)[C@H]3C[C@@H]12,102% (active)
4,Cn1ccc(=Nc2ccc(NC(=O)c3ccc(N=c4ccn(C)c5ccc([N+](=O)[O-])cc45)cc3)cc2)cc1,70.7% (active)
5,Cc1ccc(NC(=O)Nc2nnc(-c3ccncc3)s2)cc1,12.4% (active)
6,Cc1ccccc1C(=O)N[C@H](C(=O)N1CCC[C@H]1C(=O)NCc1ccccc1)C(C)C,-1.25%
7,CCOc1ccc(Cn2nnc(C(=O)Nc3ccc(OC)cc3OC)c2N)cc1,10.9% (active)
8,COc1cc(NC(=O)CSc2ccc(-c3cccnc3)nn2)cc(OC)c1,0.39%
9,NC(=O)NCCCC(=O)O,3.55%
10,Cc1cccc(NC(=O)Cn2cc(C(=O)c3ccco3)c3ccccc32)c1,16.3% (active)
11,CN(NS(=O)(=O)c1cccs1)c1ncc(C(F)(F)F)cc1Cl,1.24%
12,COc1ccc(CNS(=O)(=O)c2cc(Br)ccc2Br)cc1,0.71%
13,Cc1[nH]c2ccccc2c1CC(=O)Nc1ccc(Nc2cccnc2)c(-c2cccc(Cl)c2)c1,3.75%
14,CC(C)[C@H]1COCCS(=O)(=O)N1Cc1ccccc1-c1cccc2c1sc1ccccc12,2.16%
15,COC(=O)c1cc2c(c3c4ccccc4n(S(=O)(=O)c4cccc(C)c4)c13)C(=O)N(Cc1ccccc1)C2,5.66%
16,O=C(C(=O)N1CCC(CNC(=O)c2cccnc2Cl)CC1)c1cccs1,2.71%
17,CCN1C(=O)N[C@@H]2C[C@H](C(=O)N3CCCC3)[C@H](C)[C@H](c3ccccc3)C[C@@H]21,4.26%
18,CCN(CC)S(=O)(=O)c1ccc(N2CCCC2)c(NC(=O)c2ccc([N+](=O)[O-])o2)c1,0.78%
19,COc1cccc(CNC(=O)[C@H]2CCCN2C(=O)[C@H]2CCCN2C(=O)C2CCCCC2)c1,2.87%
20,O=C(Cn1cc(C(=O)c2cccs2)c2ccccc21)NCc1cccs1,3.17%
21,Clc1cccc2c1C1CC2CCN1Cc1ccccc1 (stereo unspecified),2.92%

row,Structure (SMILES),inhibition
1,O=C(CN1CCN(c2ccc(Cl)cc2)CC1)c1ccccc1,4.29%
2,CC(C)(C)C(c1nc2ccccc2[nH]1)n1c(Cc2csc3ccccc23)nc2ccccc21 (stereo unspecified),-0.16%
3,O=C(C(=O)N1CCC(CNS(=O)(=O)Cc2ccccc2)CC1)c1cc2ccccc2o1,1.63%
4,C[C@H](O)[C@@H]1C(=O)N2CCc3c([nH]c4c(-c5ccc6c(c5)OCO6)cccc34)[C@@H]2C[C@@H]1N(C)C(=O)c1ccco1,4.12%
5,O=C(/C=C/c1ccc(Cl)cc1)Nc1ccc(Br)cn1,-0.92%
6,C[C@@H]1ON(C)[C@H]2C[C@H]3c4cc(N5CCOCC5)ccc4CCN3C[C@@H]12,1.27%
7,COCCCNC(=O)C[C@H]1C[C@@]2(C(=O)OC)C(=C[C@H](C(C)(C)C)O[C@@H]2C)N(Cc2ccc3c(c2)OCO3)C1=O,0.08%
8,CC[C@H](NC(=O)[C@H](Cc1ccccc1)NC(=O)[C@H]1O[C@@H](n2cnc3c(=O)[nH]c(N)nc32)[C@H](O)[C@@H]1O)c1ccccc1,3.64%
9,O=S1(=O)c2ccc(Br)cc2-n2nncc2CN1Cc1cccc(Cl)c1,-0.4%
10,CC1(C(=O)NS(=O)(=O)c2ccccc2)CCN1C(=O)Cc1ccc(-c2ccccc2)cc1 (stereo unspecified),-0.69%
11,O=C(/C=C/c1ccc(F)cc1)NC(=S)NNC(=O)c1cccnc1,-5.76%
12,Cc1cc(N2CCN(C(=O)OC(C)(C)C)C[C@H]2C)ccc1N1CCN(Cc2ccccc2)[C@H](C)C1,7.28%
13,COCCNC(=S)N(C)[C@H]1C[C@H]2c3[nH]c4ccccc4c3CCN2C[C@H]1[C@H](C)O,0.63%
14,COc1cccc(CNC(=O)[C@H]2CCCN2C(=O)[C@H]2CCCN2C(=O)c2cc(F)cc(F)c2)c1,0.85%
15,O=C(Nc1c(Cl)c(C2CC2)nn1-c1ccccc1)C(Cl)(Cl)Cl,1.86%
16,Cc1cccc(C)c1NC(=O)CN1CCN(c2ccc(F)cc2)CC1,2.55%
17,COc1c(N2CCN(C(=S)Nc3ccccc3F)C(C)C2)c(F)cc2c(=O)c(C(=O)O)cn(C3CC3)c12 (stereo unspecified),99.2% (active)
18,O=C(N[C@H](C(=O)N1CCC[C@H]1C(=O)NCCc1ccccc1Cl)c1ccccc1)c1ccccc1,0.16%
